About 2,000 (36%) of roughly 5,500 compounds were called active. Not shown: some 18% with an inconclusive outcome. No stated cut-off is given here; in the data, active means normalized growth mostly below about 0.91 (no sharp cut-off); inconclusive means no clear call, values can overlap the other calls; inactive means mostly above about 0.92. Some of the results follow.
Experiment: chemical genetic growth profiling, strain panel (AID 1159580);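 further: tested at 20 µM; growth read once vehicle control cultures reached saturation at 30 °C; 1 = growth at the plate median or of vehicle wells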
Details: growth OD
[1] = S. cerevisiae deletion strains, locus YBR229C, strain ROT2, stronger effect = lower value
[2] = S. cerevisiae deletion strains, locus YDL101C, strain DUN1, stronger effect = lower value
[3] = S. cerevisiae deletion strains, locus YDR150W, strain NUM1, stronger effect = lower value
[4] = S. cerevisiae deletion strains, locus YEL061C, strain CIN8, stronger effect = lower value
[5] = S. cerevisiae deletion strains, locus YHR030C, strain SLT2, stronger effect = lower value
[6] = S. cerevisiae deletion strains, locus YJR043C, strain POL32, stronger effect = lower value
[7] = S. cerevisiae deletion strains, locus YLR039C, strain RIC1, stronger effect = lower value
[8] = S. cerevisiae deletion strains, locus YLR262C, strain YPT6, stronger effect = lower value
[9] = S. cerevisiae deletion strains, locus YMR307W, strain GAS1, stronger effect = lower value
[10] = S. cerevisiae deletion strains, locus YNL153C, strain GIM3, stronger effect = lower value
[11] = S. cerevisiae deletion strains, locus YPL241C, strain CIN2, stronger effect = lower value

Measured: normalized growth

Oc1cc(O)cc(/C=C/c2ccccc2)c1
active: S. cerevisiae deletion strains, locus YLR418C, strain cdc73, stronger effect = lower value 0.797
inactive: S. cerevisiae deletion strains, locus YBR021W, strain FUR4, stronger effect = lower value 1.1 | [1] 1 | S. cerevisiae deletion strains, locus YCL029C, strain bik1, stronger effect = lower value 0.973 | S. cerevisiae deletion strains, locus YDL035C, strain GPR1, stronger effect = lower value 1.01 | S. cerevisiae deletion strains, locus YDL074C, strain BRE1, stronger effect = lower value 0.983 | [2] 0.978 | S. cerevisiae deletion strains, locus YDL185W, strain tfp1, stronger effect = lower value 0.959 | S. cerevisiae deletion strains, locus YDL192W, strain arf1, stronger effect = lower value 0.977 | S. cerevisiae deletion strains, locus YDR101C, strain arx1, stronger effect = lower value 1.04 | [3] 0.998 | S. cerevisiae deletion strains, locus YDR162C, strain NBP2, stronger effect = lower value 0.996 | S. cerevisiae deletion strains, locus YDR318W, strain mcm21, stronger effect = lower value 0.965 | S. cerevisiae deletion strains, locus YDR388W, stronger effect = lower value 0.987 | S. cerevisiae deletion strains, locus YDR502C, strain sam2, stronger effect = lower value 0.962 | [4] 1 | S. cerevisiae deletion strains, locus YER110C, stronger effect = lower value 0.977 | S. cerevisiae deletion strains, locus YER155C, strain BEM2, stronger effect = lower value 0.995 | S. cerevisiae deletion strains, locus YER167W, strain BCK2, stronger effect = lower value 1.01 | S. cerevisiae deletion strains, locus YGL078C, strain dbp3, stronger effect = lower value 0.953 | S. cerevisiae deletion strains, locus YGL086W, strain mad1, stronger effect = lower value 0.995 | S. cerevisiae deletion strains, locus YGL248W, strain PDE1, stronger effect = lower value 0.957 | S. cerevisiae deletion strains, locus YGR135W, strain pre9, stronger effect = lower value 0.921 | S. cerevisiae deletion strains, locus YGR252W, strain gcn5, stronger effect = lower value 0.88 | [5] 1 | S. cerevisiae deletion strains, locus YHR079C, strain IRE1 (second series), stronger effect = lower value 0.976 | S. cerevisiae deletion strains, locus YHR094C, strain hxt1, stronger effect = lower value 0.987 | S. cerevisiae deletion strains, locus YHR129C, strain ARP1, stronger effect = lower value 0.99 | S. cerevisiae deletion strains, locus YHR200W, strain rpn10, stronger effect = lower value 0.981 | S. cerevisiae deletion strains, locus YIL066C, strain RNR3, stronger effect = lower value 1.01 | S. cerevisiae deletion strains, locus YIL073C, strain SPO22, stronger effect = lower value 0.963 | S. cerevisiae deletion strains, locus YIL125W, strain kgd1, stronger effect = lower value 1.01 | S. cerevisiae deletion strains, locus YIR030C, strain dcg1, stronger effect = lower value 0.983 | S. cerevisiae deletion strains, locus YJL095W, strain BCK1, stronger effect = lower value 0.961 | S. cerevisiae deletion strains, locus YJL134W, strain LCB3, stronger effect = lower value 1.01 | S. cerevisiae deletion strains, locus YJL168C, strain set2, stronger effect = lower value 0.974 | S. cerevisiae deletion strains, locus YJL187C, strain SWE1 (second series), stronger effect = lower value 0.966 | [6] 1.03 | S. cerevisiae deletion strains, locus YKL009W, strain mrt4, stronger effect = lower value 0.964 | S. cerevisiae deletion strains, locus YKL068W, stronger effect = lower value 0.994 | S. cerevisiae deletion strains, locus YKL085W, strain MDH1 (second series), stronger effect = lower value 0.994 | S. cerevisiae deletion strains, locus YKL085W, strain MDH1, stronger effect = lower value 0.994 | S. cerevisiae deletion strains, locus YKR001C, strain vps1, stronger effect = lower value 0.987 | [7] 1.03 | S. cerevisiae deletion strains, locus YLR058C, strain SHM2, stronger effect = lower value 0.996 | S. cerevisiae deletion strains, locus YLR102C, strain apc9, stronger effect = lower value 0.992 | [8] 1.02 | S. cerevisiae deletion strains, locus YLR268W, strain sec22, stronger effect = lower value 1.02 | S. cerevisiae deletion strains, locus YLR330W, strain CHS5, stronger effect = lower value 0.993 | S. cerevisiae deletion strains, locus YLR342W, strain FKS1 (second series), stronger effect = lower value 1.07 | S. cerevisiae deletion strains, locus YLR371W, strain rom2, stronger effect = lower value 0.933 | S. cerevisiae deletion strains, locus YML016C, strain PPZ1, stronger effect = lower value 0.998 | S. cerevisiae deletion strains, locus YML032C, strain rad52, stronger effect = lower value 0.993 | S. cerevisiae deletion strains, locus YML124C, strain tub3, stronger effect = lower value 0.982 | S. cerevisiae deletion strains, locus YMR078C, strain ctf18, stronger effect = lower value 0.984 | S. cerevisiae deletion strains, locus YMR223W, strain ubp8, stronger effect = lower value 0.977 | [9] 1 | S. cerevisiae deletion strains, locus YNL067W, strain RPL9B, stronger effect = lower value 0.968 | S. cerevisiae deletion strains, locus YNL128W, strain TEP1, stronger effect = lower value 0.977 | [10] 0.96 | S. cerevisiae deletion strains, locus YNL233W, strain BNI4, stronger effect = lower value 0.981 | S. cerevisiae deletion strains, locus YNL250W, strain rad50, stronger effect = lower value 0.935 | S. cerevisiae deletion strains, locus YNL271C, strain bni1, stronger effect = lower value 0.984 | S. cerevisiae deletion strains, locus YNL298W, strain CLA4, stronger effect = lower value 1.02 | S. cerevisiae deletion strains, locus YNL307C, strain MCK1, stronger effect = lower value 0.991 | S. cerevisiae deletion strains, locus YNR052C, strain pop2, stronger effect = lower value 0.977 | S. cerevisiae deletion strains, locus YOL006C, strain TOP1, stronger effect = lower value 1.15 | S. cerevisiae deletion strains, locus YOL012C, strain htz1 1.16 | S. cerevisiae deletion strains, locus YOL147C, strain pex11, stronger effect = lower value 0.977 | S. cerevisiae deletion strains, locus YOR061W, strain CKA2, stronger effect = lower value 1.01 | S. cerevisiae deletion strains, locus YOR069W, strain VPS5, stronger effect = lower value 0.989 | S. cerevisiae deletion strains, locus YOR136W, strain idh2, stronger effect = lower value 0.984 | S. cerevisiae deletion strains, locus YOR144C, strain elg1, stronger effect = lower value 0.999 | S. cerevisiae deletion strains, locus YOR184W, strain ser1, stronger effect = lower value 1.05 | S. cerevisiae deletion strains, locus YOR316C, strain cot1, stronger effect = lower value 0.984 | [11] 1 | S. cerevisiae deletion strains, locus YPR119W, strain clb2, stronger effect = lower value 0.978 | S. cerevisiae deletion strains, locus YPR141C, strain kar3, stronger effect = lower value 0.969 | S. cerevisiae deletion strains, locus YPR163C, strain tif3, stronger effect = lower value 0.99 | S. cerevisiae deletion strains, locus YPR167C, strain met16, stronger effect = lower value 0.957 | S. cerevisiae deletion strains, strain wtn01, stronger effect = lower value 1 | S. cerevisiae strains, strain wild type, stronger effect = lower value 1.01

O=C(O)CCS(=O)(=O)/C=C/c1ccccc1
inactive: S. cerevisiae deletion strains, locus YAL013W, strain DEP1, stronger effect = lower value 0.995 | [1] 0.989 | S. cerevisiae deletion strains, locus YCL061C, strain MRC1, stronger effect = lower value 1 | [2] 1.04 | [3] 0.984 | [4] 1 | S. cerevisiae deletion strains, locus YGR078C, strain PAC10, stronger effect = lower value 1.02 | [5] 0.996 | S. cerevisiae deletion strains, locus YHR087W, strain rtc3, stronger effect = lower value 1.01 | S. cerevisiae deletion strains, locus YJL187C, strain SWE1, stronger effect = lower value 0.992 | [6] 0.989 | S. cerevisiae deletion strains, locus YJR075W, strain HOC1, stronger effect = lower value 1 | S. cerevisiae deletion strains, locus YKL190W, strain CNB1, stronger effect = lower value 0.979 | [7] 0.989 | S. cerevisiae deletion strains, locus YLR058C, strain SHM2 (second series), stronger effect = lower value 0.982 | S. cerevisiae deletion strains, locus YLR085C, strain ARP6, stronger effect = lower value 0.988 | [8] 1 | S. cerevisiae deletion strains, locus YML094W, strain GIM5, stronger effect = lower value 1.11 | S. cerevisiae deletion strains, locus YMR219W, strain ESC1, stronger effect = lower value 0.991 | S. cerevisiae deletion strains, locus YMR263W, strain SAP30, stronger effect = lower value 0.955 | [9] 0.951 | [10] 1.01 | S. cerevisiae deletion strains, locus YNL298W, strain CLA4 (second series), stronger effect = lower value 0.997 | S. cerevisiae deletion strains, locus YNL322C, strain KRE1, stronger effect = lower value 0.992 | S. cerevisiae deletion strains, locus YNR030W, strain Alg12, stronger effect = lower value 1.03 | S. cerevisiae deletion strains, locus YPL055C, strain LGE1, stronger effect = lower value 1.02 | [11] 1.12 | S. cerevisiae deletion strains, locus YPR135W, strain CTF4, stronger effect = lower value 1.08

— PubChem BioAssay AID1159580 (chemical genetic matrix, 2015)
